Bioassay records as filed in PubChem BioAssay.
Shiga inhibitor: Shiga toxin inhibition | Vero cells, Shiga toxin protein synthesis inhibition reporter | inhibition, % at 38.7 µM | actives 9.2% (n = 290,000); in the data active = inhibition mostly above about 28%, no sharp cut-off; inactive = mostly below about 43%; also: 0% is about no effect
HCV inhibitor: HCV inhibition; Huh7.5.1 HCVcc-Cre infection, luciferase reporter, 44 h; Potency, µM (highest dose often 41.8 µM), without a hit: top-dose activity change, negative = inhibition, actives largely listed as inhibitors; actives 3.4% (n = 340,000); AID 651820; active = well fitted inhibition curve with a large enough effect; inconclusive = small, poorly fitted or top-dose-only effect, or another doubt; inactive = no such curve, though single readings can be large or run the other way; also: potency is read from the fitted curve at half-maximal effect; % is scaled to controls: 0 for no effect and ±100 for the full control effect
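Infectious HCVcc-Cre (~0.5 moi) was added to cells just after compound, with cells seeded 4 h earlier at 1,000 per well. Luciferase activity after 44 h culture reported infection; substrate was incubated 15 min at room temperature before reading.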
LASV entry inh: blocks Lassa virus binding to or entry into cells. Lassa virus pseudotype entry inhibition, cell reporter. Potency, µM (titrated, usually from 37.9 µM), inactives show at the top dose activity change, negative = inhibition, most hits filed as inhibitors. AID 540256. actives 1.2% (n = 300,000); calls by dose curve; tested in HEK293 cells; also: potency is read from the fitted curve at half-maximal effect; % is scaled to controls: 0 for no effect and ±100 for the full control effect; nearly all actives have a fitted effect of over 50% in size
CHX counter: affects cycloheximide protein synthesis inhibition readout, counter-screen. actives 12% (n = 300,000). AID 2314. cell reporter, cycloheximide protein synthesis inhibition counterscreen. max response, %; in the data active = max response mostly above about 13%, no sharp cut-off; inactive = mostly below about 14%; also: read at 38.3 µM for the half of the compounds with a filed dose; 0% is about no effect
Marburg entry inh: inhibitors of Marburg virus binding or cell entry; Marburg virus pseudotyped entry inhibition, cell reporter; Potency, µM (doses to about 37.8 µM), without a hit: at the top dose activity change, negative = inhibition, hits mostly inhibitors; actives 1.8% (n = 300,000); AID 540276; calls by dose curve; tested in HEK293 cells; also: potency is read from the fitted curve at half-maximal effect; % is scaled to controls: 0 for no effect and ±100 for the full control effect
FMDV inh: antivirals against foot and mouth disease virus | FMDV antiviral cell-based qHTS | Potency, µM (doses to about 57.9 µM), for the others: top-dose activity change, negative = inhibition, actives largely listed as inhibitors | actives 1.2% (n = 410,000); calls by dose curve; tested in HEK293T cells; also: read-out not given here; potency is read from the fitted curve at half-maximal effect; % is scaled to controls: 0 for no effect and ±100 for the full control effect; nearly all actives have a fitted effect of over 45% in size
Active calls of the source: *; u = inconclusive; x = not tested or not shown; + = active, no number; [ ] = remark or other dose. Only some compounds are listed: those with a hit (about 13% of all), similar ones and a draw of the others.

SMILES	Shiga inhibitor	HCV inhibitor	LASV entry inh	CHX counter	Marburg entry inh	FMDV inh
O=C(O)c1cc2ccccc2oc1=O	58*	u	x	43*	x	0%
CN(Cc1cccs1)C(=O)CNC(=O)c1ccco1	58	2%	x	22*	x	35%
C=CCNC(=O)c1sc(-c2ccccc2)nc1C	42*	-9%	12%	17*	15%[46.1 µM]	44%
CN(C)S(=O)(=O)c1cccc(NC(=O)Cc2ccc(Cl)cc2)c1	1	4%	13µM*	-3	-17%	u
Nc1nonc1NN=C1CCCCC1	77	27%	x	12*	-2%	-5%
CCOC(=O)Cc1c(C)nc2cc(-c3ccc(C(C)(C)C)cc3)nn2c1C	x	x	11%[46.1 µM]	x	16%[46.1 µM]	-12%
Cc1ccc(NC(=O)C(NCc2ccccn2)c2ccccc2)cc1 (configuration not stated)	101*	2%	3%	37*	u	60%
CCOC(=O)c1c(C)[nH]c(C(=O)OCC(=O)Nc2cc(Cl)ccc2OC)c1C	-2	13%	-21%	-4	u	-13%
CCC(C)NC(=O)CSc1nnc(-c2ccoc2C)n1CC1CCCO1 (configuration not stated)	-14	22%	-14%	-4	22%	-21%
O=C(N/N=C/c1ccc2nccnc2c1)c1ccncc1	11	5%	x	18	x	11%
O=C(NCCN1CCOCC1)c1cc2ccccc2oc1=O	35*	3.2µM*	5%	13	u	27%
CCOC(=O)N1CCN(C(=O)C[C@@H]2C[C@@]3(C(=O)OC)CC(C)(C)CC=C3N(CCc3ccc(OC)c(OC)c3)C2=O)CC1	x	x	x	x	x	0%
CC(=O)OCC(=O)N1N=C(c2ccc3ccccc3c2)CC1c1ccccc1 (configuration not stated)	67	24%	10%[46.1 µM]	33*	-1%[46.1 µM]	4%
CCCN1CN=C(Nc2nc3ccccc3o2)NC1	130*	8%	14%	32*	20%[46.1 µM]	56%
CCOC(=O)Cn1c(=O)oc2cc(S(=O)(=O)N3CCN(c4cc(C)ccc4C)CC3)ccc21	x	x	u	x	-11%[46.1 µM]	-17%
CCN(CC)S(=O)(=O)c1ccc2c(c1)nc(SCC(=O)N1CCCCCC1)n2-c1ccc(OC)cc1	-4	u	u	-3	u	32%
COc1cccc(NC(=O)c2ccc(CN3CCN(c4ccccc4)CC3)cc2)c1	27*	14µM*	u	17*	5.8µM*	u
CCC1CCCCN1CC(=O)c1c(C)[nH]c2ccccc12 (configuration not stated)	22	-7%	-2%	13	-17%	-8%
CCOC(=O)C(C)Sc1nc(-c2ccccc2Cl)cc(-c2ccccc2)c1C#N (configuration not stated)	x	x	18%[46.1 µM]	x	u	0%
CC1(C)Cc2nc3sc(C(=O)NCCO)c(N)c3cc2CO1	51*	9%	24%	19*	u	49%
Cc1ccc(-c2noc(CN(C)C(=O)Nc3ccc(F)cc3)n2)cc1	-7	u	15%	-2	-30%[46.1 µM]	-29%
CCn1c(COc2cccc(C)c2)nnc1SCC(=O)Nc1cccc(C(=O)OC)c1	41	u	7%	5	0%	-17%
COc1cc(CNc2ccc3[nH]c(=O)[nH]c3c2)ccc1OCc1ccc(F)cc1Cl	31*	u	u	14	16%	1%
Cn1c(-c2ccccc2)cnc1NCc1cc(Cl)ccc1O	18	-3%	-1%	17*	u	30%
CCCCOc1ncnc2c1[nH]c1ccc(F)cc12	50*	2.8µM*	u	34*	u	x
SMILES	Shiga inhibitor	HCV inhibitor	LASV entry inh	CHX counter	Marburg entry inh	FMDV inh
CCOC(=O)N=Nc1c(O)n(Cc2ccccc2)c2ccccc12	46*	-23%	x	29*	x	13%
O=C(N/N=C/c1oc(O)c2ccccc12)c1ccccc1O	19	12%	x	6	x	13%
CC1(C(=O)NCCN2CCOCC2)C=CCN1C(=O)c1ccccc1 (configuration not stated)	41*	-9%[8.37 µM]	-1%	26*	1%	81%
COc1ccc(OCC(=O)NC(=S)Nc2ccc(N3CCOCC3)c(Cl)c2)cc1	25	-5%	18%	-5	15%	-21%
Cc1occc1C(=O)O/N=C(\N)c1ccccc1	72*	7%	u	51*	u	-47%
CN(CCc1ccccc1)C(=O)CCc1nnc(Cc2ccc3c(c2)OCO3)o1	32	3%	12%	13*	15%	28%
CC1CCC(C(C)C)C(OC(=O)COC(=O)c2ccc(=O)[nH]c2)C1 (configuration not stated)	-5	8%	-16%	-2	-14%	-28%
CC(=O)Oc1ccc(N(C(C)=O)S(=O)(=O)c2ccc(C)cc2C)c2ccccc12	-6	u	x	-1	x	5%
COc1ccc(S(=O)(=O)NCc2ccco2)cc1N(C)S(=O)(=O)c1ccccc1	51*	-8%	-30%	33*	-1%[46.1 µM]	44%
CCOC(=O)c1nn(-c2cccc(Cl)c2)c2nc(Nc3ccccc3)cc(=O)n12	8	-20%	2%	-3	22%	0%
COc1ccc2c(c1)CCc1cnc(N)nc1-2	19	u	1%	12*	u	29%
CC(C)c1ccc(C(=O)NCCCN2CCOCC2)cc1	60	1%	x	37*	x	32%
COc1ccccc1N1CCN(C(=O)c2ccc(-c3ccc(Cl)cc3)o2)CC1	x	3.2µM*	x	x	x	-21%
Cc1ccc(/C=C2/SC(=S)N(CCCC(=O)Nc3cc([N+](=O)[O-])ccc3O)C2=O)cc1	-7	-3%	-25%[46.1 µM]	-3	-27%[46.1 µM]	u
Cc1cc(C(=O)N/N=C/c2cc(Br)c(Br)o2)n[nH]1	80*	-3%	11%[46.1 µM]	23*	u	4%
CC(=O)Nc1ccc(N2CCOCC2)c(S(=O)(=O)Nc2ccccc2Cl)c1	x	x	x	x	x	52%
COc1ccc(C(=O)N2CC(=O)Nc3ccc(C)cc3C2c2ccccc2)cc1OC (configuration not stated)	x	x	-26%[46.1 µM]	x	u	-13%
O=S(=O)(O)c1cc(O)c(N=Nc2ccc(O)cc2O)c2ccccc12	x	-4%	-1%[46.1 µM]	x	-1%[46.1 µM]	28µM*
O=C1CCCS(=O)(=O)c2ccccc21	14	6%	-1%	-3	4%[46.1 µM]	113%
O=C(O)c1cc(NN=Nc2ccc(Br)cc2)cc([N+](=O)[O-])c1	6	5%	x	6	x	1%
COc1cccc(-c2csc(NC(=O)Nc3ccccc3)n2)c1	57*	11µM*	x	14*	x	25µM*
S=C(Nc1ccc(Cl)cc1)NC1CC2CCC(C1)N2Cc1ccccc1 (configuration not stated)	-7	u	0%	0	u	-25%
O=C(O)c1ccc(NC(=O)C2CCN(S(=O)(=O)c3ccc4c(c3)OCCO4)CC2)cc1	x	x	x	x	x	-20%
O=C(O)c1cccc(N2C(=O)/C(=C/c3ccc([N+](=O)[O-])cc3)C=C2c2ccccc2)c1	38*	5%	x	23*	x	13µM*
COCCn1c(COc2ccc(OC)cc2)nc2ccccc21	49*	u	12%	22*	-16%	-8%
